Test results: the supplement of paper PMC9177965

system: HT29 RNF43 G659fs (RNF43 659mut, CRISPR-edited); test: cell viability activity relative to DMSO (negative = inhibition); higher = more viable cells (less growth inhibition); details: 5 µM; 96 h
Protocol: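 Broad Repurposing Library primary screen at a single dose of 5 uM. HT29 sg-Ctrl and HT29 RNF43 G659fs CRISPR-edited isogenic cells were seeded at 2500 cells/well in 384-well plates in duplicate and treated for 96 h. Viability was read by CellTiter-Glo and reported as % activity relative to DMSO, with MG132 as the positive control (negative = growth inhibition).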

Structure (SMILES) | cell viability activity [%]
CN(C)CCCCC(=O)Nc1ccc(NC(=S)NC(=O)c2ccc(C(C)(C)C)cc2)cc1 | -85.9
C=CCc1cccc(/C=N/NC(=O)CN2CCN(Cc3ccccc3)CC2)c1O | -71.9
O=C1c2c(O)ccc(O)c2C(=O)c2c(NCCNCCO)ccc(NCCNCCO)c21 | -100
Cc1cc(Nc2nc(N[C@@H](C)c3ccc(F)cc3)c(C#N)cc2F)n[nH]1 | -66.7
COC(=O)Nc1ccc(-c2nc(N3CCOCC3)c3cnn(C4CCN(C(=O)OC)CC4)c3n2)cc1 | -50
Cc1cnc(Nc2ccc(F)cc2Cl)nc1-c1c[nH]c(C(=O)N[C@H](CO)c2cccc(Cl)c2)c1 | -73.7
C/C(=C\c1csc(C)n1)[C@@H]1C[C@@H]2O[C@]2(C)CCC[C@H](C)[C@H](O)[C@@H](C)C(=O)C(C)(C)[C@@H](O)CC(=O)N1 | -42.8
O=C(O)c1ccc(-n2nc(-c3ccccc3O)nc2-c2ccccc2O)cc1 | -27.9
C[C@]12CC[C@@H]3c4ccc(O)cc4C[C@@H](CCCCCCCCC[S+]([O-])CCCC(F)(F)C(F)(F)F)[C@H]3[C@@H]1CC[C@@H]2O (stereo not given in full) | -38.7
CSc1ccccc1Nc1nc(N2CCNCC2)nc2c(NCC3CC3)ncnc12 | -95.8
CN(Cc1cnc2nc(N)nc(N)c2n1)c1ccc(C(=O)N[C@@H](CCC(=O)O)C(=O)O)cc1 | -67.9
CCCCC(CC)CNC(=N)NC(=N)NCCCCCCNC(=N)NC(=N)NCC(CC)CCCC (stereo not given) | -90.6
CC(=O)N1CCN(CCOc2ccc(C3CCN(C4=Nn5c(nnc5C(F)(F)F)CC4)CC3)cc2)CC1 | -32.3
N#Cc1ccncn1 | -26.7
Cn1cnc2c(F)c(Nc3ccc(Br)cc3F)c(C(=O)NOCCO)cc21 | -75.9
CC(C)C[C@H](NC(=O)[C@H](Cc1ccccc1)NC(=O)c1cnccn1)B(O)O | -94.1
CCCCCCCCc1ccc(CCC(N)(CO)CO)cc1 | -97.8
O=C(CCCCCN1C(=O)c2cccc3cccc(c23)C1=O)NO | -79.1
C=CC(=O)Nc1cccc(Sc2nc(Nc3ccc(N4CCN(C)CC4)cc3)ncc2Cl)c1 | -59.9
CCN(CC)CCNC(=O)c1c(C)[nH]c(/C=C2\C(=O)Nc3ccc(F)cc32)c1C | -99.7

Structure (SMILES) | cell viability activity [%]
COc1c(C)cnc(Cn2cc(C#CCC(C)(C)O)c3c(Cl)nc(N)nc32)c1C | -42.7
CC(C)CC(=O)Nc1n[nH]c2c1CN(C(=O)C1CCN(C)CC1)C2(C)C | -60.4
CC(C)(C)c1ccc(C(=O)CCCN2CCC(OC(c3ccccc3)c3ccccc3)CC2)cc1 | -79.7
COc1cc2c(cc1OC)-c1cc3nc4ccccc4nc3n1C(C)(C)C2 | -64.4
Nc1nc(=O)n([C@H]2C[C@H](O)[C@@H](CO)O2)cc1F | -64.2
CC(C)(O)C(=O)N1CCN(c2ccc(C(F)(F)F)c(C3=C(c4c[nH]c5ccccc45)C(=O)NC3=O)c2)CC1 | -43.1
C[C@@H](NCCCc1cccc(C(F)(F)F)c1)c1cccc2ccccc12 | -78.1
Nc1ncnc2c1nc(Br)n2[C@@H]1O[C@@H]2COP(=O)(O)O[C@H]2[C@H]1O | -26.8
Cc1ccc(C(=O)N(CCCN)[C@@H](c2oc3cc(Cl)ccc3c(=O)c2Cc2ccccc2)C(C)C)cc1 | -63.6
Cc1ccc2c(Br)cc(Br)c(OC(=O)c3ccccc3)c2n1 | -27.6
COc1cc(Nc2c(C#N)cnc3cc(OCCCN4CCN(C)CC4)c(OC)cc23)c(Cl)cc1Cl | -96.5
CC(C)(C)c1nc(-c2cccc(NS(=O)(=O)c3c(F)cccc3F)c2F)c(-c2ccnc(N)n2)s1 | -69.4
Cc1noc2c1-c1ccccc1C(c1ccc(Cl)cc1)=N[C@H]2CC(N)=O | -53.9
CCCCCCOc1nsnc1C1=CCCN(C)C1 | -59.1
CCN(CC)CC1CCN(c2ncc3ncnc(Nc4ccc(F)c(Cl)c4)c3n2)CC1 | -37.1
N#Cc1ccc(COC[C@H]2O[C@@H](n3c(NCc4ccc(Cl)c(Cl)c4)nc4c(N)ncnc43)[C@H](O)[C@@H]2O)cc1 | -24.9
COC(=O)N[C@@H](C)CNc1nccc(-c2cn(C(C)C)nc2-c2cc(Cl)cc(NS(C)(=O)=O)c2F)n1 | -69.5
COC(=O)Nc1ccc(-c2nc(N3CCOCC3)c3cnn(C4CCN(Cc5cccnc5)CC4)c3n2)cc1 | -55.8
Cc1[nH]c2ccccc2c1CCNCc1ccc(/C=C/C(=O)NO)cc1 | -99.3
COC(=O)Nc1nc2cc(C(=O)c3cccs3)ccc2[nH]1 | -64.5
